Screening data as filed in PubChem.
An excerpt weighted towards active compounds, which were near 10% of everything screened.
JMJD2A Tudor: blocks the human JMJD2A Tudor domain | AlphaScreen JMJD2A-Tudor / H3K4me3 peptide binding | O75164 | 390,000 tested, 4.4% active | Potency, µM (series often up to 114 µM), for inactives: at the highest dose activity change, negative = inhibition, hits mostly inhibitors; further: on the % scale 0 is the no-effect control and ±100 the full control effect; nearly all actives have a fitted effect of over 50% in size
GLS inh: inhibitors of human glutaminase (GLS) | O94925 | GLS enzymatic activity, qHTS titration | Potency, µM (top dose mostly 45.5 µM), inactives show top-dose activity change, negative = inhibition, actives largely listed as inhibitors | 410,000 tested, 0.21% active | AID 624170; further: on the % scale 0 is the no-effect control and ±100 the full control effect
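hKGA; 45 mM KH2PO4 pH 8.2 + 0.02% Tween-20; cpd via pin tool; 1 mM Gln soln; GluOx/HRP/Amplex Red; RT 30 min; fluor. t0 & final.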
HP1b binding inh: inhibitors of HP1-beta chromodomain binding to methylated histone tails | P83916 | AlphaScreen HP1-beta / biotin-H3K9me3 peptide binding | Potency, µM (series often up to 114 µM), for inactives: at the top dose activity change, negative = inhibition, actives largely listed as inhibitors | 390,000 tested, 0.56% active; further: nearly all actives have a fitted effect of over 70% in size
Target sequence (P83916 whole entry, looked up): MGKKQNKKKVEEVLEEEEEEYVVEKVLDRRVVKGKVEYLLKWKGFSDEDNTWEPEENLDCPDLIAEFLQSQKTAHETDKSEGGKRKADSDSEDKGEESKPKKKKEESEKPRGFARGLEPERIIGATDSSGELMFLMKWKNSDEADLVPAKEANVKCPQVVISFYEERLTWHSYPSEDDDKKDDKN
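HP1-beta protein (50 nM final) preincubated 30 min at room temperature with biotinylated H3(1-18)K9me3 peptide (50 nM) in PBS pH 7.4, 0.01% Tween-20, then compound added for 30 min. AlphaScreen streptavidin donor/nickel chelate acceptor beads (10 ug/mL final), 30 min dark, luminescence read.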
BAZ2B block: blocks human BAZ2B | Q9UIF8 | AlphaScreen BAZ2B-H3K14Ac peptide displacement | Potency, µM (titrated, usually from 114 µM), for inactives: at the highest dose activity change, negative = inhibition, actives largely listed as inhibitors | 360,000 tested, 4.4% active; further: on the % scale 0 is the no-effect control and ±100 the full control effect; nearly all actives have a fitted effect of over 60% in size
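Inhibition is scored as reduced AlphaScreen emission. The BAZ2B/b-H3(5-23)K14Ac complex (50 nM each) in PBS pH 7.4, 0.01% Tween-20 meets compound (up to 110 uM) for 30 min at RT before bead addition.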
G9a block: inhibitors of human histone lysine methyltransferase G9a. Potency, µM (titrated, usually from 102 µM), inactives show at the top dose activity, negative = inhibition, actives largely listed as inhibitors. 350,000 tested, 8.8% active. G9a H3K9 monomethylation, AlphaScreen, 2 h. Q96KQ7; further: on the % scale 0 is the no-effect control and ±100 the full control effect; nearly all actives have a fitted effect of over 75% in size
Target sequence (Q96KQ7 913-1193 limits assumed): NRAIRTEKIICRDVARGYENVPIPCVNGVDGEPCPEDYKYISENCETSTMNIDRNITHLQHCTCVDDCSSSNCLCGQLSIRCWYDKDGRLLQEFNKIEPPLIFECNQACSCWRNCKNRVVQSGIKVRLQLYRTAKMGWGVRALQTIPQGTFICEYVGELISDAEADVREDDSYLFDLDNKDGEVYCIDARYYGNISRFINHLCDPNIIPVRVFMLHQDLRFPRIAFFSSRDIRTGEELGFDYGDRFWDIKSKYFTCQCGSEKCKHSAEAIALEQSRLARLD
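Enzyme 20 nM + cpd, 15 min RT; add b-H3K9 pep 500 nM / SAM 20 uM; 2 h RT; anti-H3K9me1 Ab 0.5 ug/mL + SA donor / anti-rabbit acceptor beads 20 ug/mL each, 10 min; AlphaScreen read.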
Numbers without * were called inactive; ? = inconclusive; . = not tested or not shown; ! = a repeat was not active; [ ] = another dose, or the depositor's remark. The call rests on the fitted dose curve; in most records, active means well fitted curve in the direction sought with a large enough effect; inconclusive means small, poorly fitted or top-dose-only effect, or another doubt; inactive means no such curve, though single readings can be large; an effect the other way counts as inactive or inconclusive. Potency means the concentration at half of the fitted maximal effect.

SMILES	JMJD2A Tudor	GLS inh	HP1b binding inh	BAZ2B block	G9a block
CN1CCN(C(=S)NC(=O)c2ccc(S(=O)(=O)N3CCOCC3)cc2)CC1	45µM*	1%	-18%	?	?
CCOC(=O)c1cnc2ccc(OC)cc2c1Nc1ccc2c(c1)OCCO2	?	2%	-16%	?	?
CCOc1ccc(/C=N/N2C(C)CCCC2C)cc1OC (stereo not given)	-17%	22%	14%	-20%	-8%
O=C(c1ccco1)N1CCC2(CC1)CN(c1cccc(-c3ccccc3)c1)C2	.	.	.	.	31%[12.7 µM]
Cc1nc(SCCOc2ccccc2)[nH]c(=O)c1Cc1ccccc1	-10%	-10%	3%	3%	4%
CC1CN(C(=O)CCN2C(=O)c3ccccc3C2=O)CC(C)O1 (stereo not given)	-4%	3%	23%	0%	-3%[59 µM]
O=C(OCC(=O)N(Cc1ccccc1)Cc1ccccc1)c1ccccc1NCCO	16%	2%	72%	6%	40µM*
CC(=O)[C@]1(O)Cc2c(O)c3c(c(O)c2[C@@H](O[C@H]2C[C@H](N)[C@H](O)[C@H](C)O2)C1)C(=O)c1ccccc1C3=O	?	21%	-38%	.	13µM*
COC(=O)C(Cc1csc2ccc(Cl)cc12)NC(=O)c1ccc(Cl)cc1 (stereo not given)	-7%	0%	-12%	-24%	-1%
CC(=O)Nc1ccc(S(=O)(=O)NCC(=O)OCC(=O)N2CCN(c3ccccc3)CC2)cc1	-21%	19%	28%	-27%	50µM*
Cc1nc(C(F)(F)F)c(C(=O)N/N=C(\N)c2ccccn2)s1	79µM*	25%	14%	10µM*	11%
CC(=O)c1cc2c(cc1N/C(=N/S(=O)(=O)c1ccc(C)cc1)c1ccc(F)cc1)OCO2	-17%	-3%	12%	-8%	-2%[59 µM]
Cc1cccc(Nc2nc(-c3ccccn3)cs2)n1	?	-1%	43%	20µM*	?
O=C(c1ccc(Cl)c(Cl)c1)N1CCN(c2ccccn2)CC1	-1%	4%	38%	0%	.
CCCn1cnc2cc(NCc3cccc(OC)c3O)ccc21	?	33%	9%	?	?
Cc1ccc(C(=O)NCCN2CCC(n3c(=O)[nH]c4ccccc43)CC2)cc1C	.	-7%	.	.	.
CCC(Oc1ccc(C)c(C)c1)C(=O)N1CCCN(C)CC1 (stereo not given)	-21%	-1%	21%	-7%	-3%
Cc1ccc(SC[C@H](C)CN2CC[C@H](NC(=O)OCc3ccccc3)CCC2=O)cc1	-13%	0%	38%	-33%	.
COc1ccc(-c2nc3cnc(OC)nc3n(Cc3cccc(OC)c3)c2=O)cc1	.	.	.	.	10%[12.7 µM]
CCOc1ccc(C2C(C(=O)c3ccco3)=C(O)C(=O)N2CCCn2ccnc2)cc1OCC (stereo not given)	-23%	0%	23%	?	?
Cc1cccc(CC(=O)NCCS(=O)(=O)N2CCN(c3ccccc3)CC2)c1	.	-1%	.	.	.
CCn1nc(C(=O)Nc2ccc(S(=O)(=O)Nc3nccs3)cc2)c2ccccc2c1=O	-19%	-4%	-5%	?	?
COC(=O)c1cc(-c2ccc(C)o2)nc2ccccc12	?	-4%	?	?	?
CCc1ccc2c(c1)c(N=NC1=NC(=O)CS1)c(O)n2C	-33%	16%	-9%	?	13µM*
CC=CCn1c(SCc2ccccc2)nc2c1c(=O)[nH]c(=O)n2C	.	-25%	.	.	.
SMILES	JMJD2A Tudor	GLS inh	HP1b binding inh	BAZ2B block	G9a block
CCOC(=O)c1c(S(=O)(=O)Nc2ccc(C)cn2)c(C)n(C)c1C	?	19%	-2%	-18%	29%
N[C@@H](Cc1ccc(O)c(O)c1)C(=O)O	40µM*	?	20µM*	.	20µM*
CC(C)C1NC(=O)[C@H](CCCCN)NC(=O)[C@@H](Cc2c[nH]c3ccccc23)NC(=O)[C@H](Cc2ccc(O)cc2)NC(=O)[C@H](C)N(C)C(=O)[C@H](Cc2ccccc2)NC1=O (stereo not given in full)	.	.	.	.	56%[12.7 µM]
CNC(=S)NCCc1cc2c(OC)ccc(OC)c2[nH]c1=O	18µM*	31%	8%	.	?
O=C(Nc1ccc(N2CCOCC2)cc1)c1ccc(Cl)nc1	?	38%	-18%	?	50µM*
CCN1CCN(c2nc(C)nc3c2sc(=S)n3C)CC1	?	-11%	-14%	-5%	6.3µM*
COc1ccc(NC(C)=O)cc1S(=O)(=O)Nc1ccc(OCc2ccccc2)cc1	?	?	-6%	?	45µM*
COc1ccc(Cn2nnnc2C(c2ccccc2)N2CCN(c3ccccc3)CC2)cc1 (stereo not given)	?	.	7%	.	.
COc1ccc(/C=N/Nc2cc(C)nc(N)n2)cc1	-10%	6%	35%	0%	-31%[2.33 µM]
CSc1ccc(C2C(C(=O)c3ccco3)=C(O)C(=O)N2c2nnc(SC)s2)cc1 (stereo not given)	7.1µM*	2%	10%	?	?
O=C(O)/C=C\C(=O)Nc1ccc(N2CCN(c3ccc(Cl)c(Cl)c3)CC2)cc1	40µM*	27%	?	32µM*	32µM*
COc1ccc2nc(Nc3nc(C)c(C(C)=O)s3)sc2c1	7%[57.1 µM]	10%	12%	30%	-15%[59 µM]
CC(C)n1c(-c2ccco2)csc1=Nc1cccnc1	56µM*	-2%	?	28µM*	13µM*
COc1cccc(CNC(=O)c2ccc3nc(-c4ccc(F)cc4)c(-c4ccc(F)cc4)nc3c2)c1	-24%	2%	15%	-11%	1%[59 µM]
CN(C)c1ccc(C(CNS(=O)(=O)c2ccc(Br)cc2)N2CCCC2)cc1 (stereo not given)	45µM*	-3%	?	35µM*	18µM*
CC1=Nc2cc([N+](=O)[O-])ccc2NC(C)(C)C1	?	-2%	-7%	?	32µM*
Cc1cc(C)c(OCCOCCN2CCCC2)c(C)c1	?	17%	?	.	.
Cc1ccc(-n2c(O)c(/C=N/Nc3ccc(S(=O)(=O)N4CCOCC4)cc3[N+](=O)[O-])c3ccccc3c2=O)c(C)c1	28µM*	9%	4µM*	13µM*	8.9µM*
COc1ccc2ccccc2c1-c1sc(Nc2ccccc2)n[n+]1-c1ccc(F)cc1	40µM*	7%	?	32µM*	50µM*
NC1(C(=O)O)C[C@@H](C(=O)O)[C@H](C(=O)O)C1	.	.	.	.	22%[59 µM]
CCNc1sc(C(=O)c2cccs2)c(N)c1-c1nc2ccccc2s1	?	-20%	11%	?	10µM*
C=CCc1ccccc1OCC(O)CNC1CCCC1 (stereo not given)	14%	2%	28%	14%	23%
O=C(NNC1=C(C(=O)C(F)(F)F)CCC1)c1cccc(O)c1	-20%	-1%	16%	0%	1%[59 µM]
CCOC(=O)c1c(-c2ccc(-c3ccccc3)cc2)csc1NC(=O)CNCCN(C)C	35µM*	-26%	-14%[57 µM]	?	50µM*
O=C(CN1CCN(c2ncc(C(F)(F)F)cc2Cl)CC1)N1CCN(c2ncc(C(F)(F)F)cc2Cl)CC1	-14%	1%	18%	3%	50µM*
